The target of assay [1] is Estrogen receptor beta (Homo sapiens) (UniProt Q92731). As to the kind of experiment: qHTS assay to identify small molecule agonists of the estrogen receptor beta (ER-beta) signaling pathway (AID 1259377; active means well fitted activation curve with a large enough effect in the signal ratio in the repeat runs, not every such curve was filed as active; the % refers to the signal ratio). In short, it runs like this: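 A UAS-controlled beta-lactamase reporter in ER-beta-UAS-bla HEK293T cells reports receptor activation. Compounds act for 16 hr at 37C in 2% charcoal-stripped serum, and a FRET substrate is read by fluorescence after 2 hours.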
Estrogen receptor beta (Homo sapiens), sequence (Q92731 whole entry, looked up): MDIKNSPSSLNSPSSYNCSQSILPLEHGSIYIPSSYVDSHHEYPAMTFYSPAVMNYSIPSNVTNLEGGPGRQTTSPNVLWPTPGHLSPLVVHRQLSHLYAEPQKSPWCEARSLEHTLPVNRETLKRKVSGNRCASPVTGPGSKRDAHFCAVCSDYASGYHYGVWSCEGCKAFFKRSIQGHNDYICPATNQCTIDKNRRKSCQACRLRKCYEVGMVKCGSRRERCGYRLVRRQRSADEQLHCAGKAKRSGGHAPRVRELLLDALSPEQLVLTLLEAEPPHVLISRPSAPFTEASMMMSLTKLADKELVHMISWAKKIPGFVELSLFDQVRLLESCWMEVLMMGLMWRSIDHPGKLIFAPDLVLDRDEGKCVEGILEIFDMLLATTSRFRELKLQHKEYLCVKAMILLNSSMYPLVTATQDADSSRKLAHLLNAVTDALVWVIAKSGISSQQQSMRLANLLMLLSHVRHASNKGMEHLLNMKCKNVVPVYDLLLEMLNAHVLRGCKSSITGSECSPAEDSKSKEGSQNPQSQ

For assay [2] the target is unchanged. As to the kind of experiment: qHTS assay to identify small molecule antagonists of the estrogen receptor beta (ER-beta) signaling pathway (AID 1259378; active means well fitted inhibition curve with a large enough effect in the signal ratio in the repeat runs, not every such curve was filed as active; the % refers to the signal ratio; further: potency means the concentration at half of the fitted maximal effect). In short, it runs like this: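 Antagonist mode: compounds added to beta-lactamase reporter HEK293T ER-beta-UAS cells stimulated with E2 (1nM final), 16 hr at 37C. LiveBLAzer B/G FRET substrate, 2 hours room temperature, fluorescence read-out.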
In general terms: In qHTS, concentration-response curves come from the screen itself.

A short description of assay [3]: qHTS assay to identify small molecule agonists of the androgen receptor (AR) signaling pathway in the presence of an antagonist - cell viability counter screen (AID 1259379). Further: nearly all actives have a fitted effect of over 25% in size. Further: potency means the concentration at half of the fitted maximal effect. In short, it runs like this:
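In MDA-kb2 cells (human breast carcinoma, MMTV-luciferase), compounds at 15 concentrations plus 3.0uM nilutamide; 16 hr, 37C, 0% CO2; CellTiter-Fluor fluorescence read for viability.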

Assay [4] in a line: qHTS assay to identify small molecule agonists of the estrogen receptor beta (ER-beta) signaling pathway - cell viability counter screen (AID 1259380). Further: nearly all actives have a fitted effect of over 30% in size. In short, it runs like this: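 Viability of ER-beta-UAS-bla HEK293T cells was determined by CellTiter-Glo luminescence following 16 hr treatment with test compounds at 37C.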
A short description of assay [5]: qHTS assay to identify small molecule antagonists of the estrogen receptor beta (ER-beta) signaling pathway - cell viability counter screen (AID 1259382).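 Further: HEK293T cells carrying ER-beta-UAS-bla reporter stimulated with estradiol; series mostly up to about 92 µM; nearly all actives have a fitted effect of over 55% in size.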 In short, it runs like this: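 Tox21 10K library tested in qHTS format on ER-beta-bla HEK293T cells stimulated with 1nM E2; 16 hr treatment at 37C. Same-well CellTiter-Glo luminescence served as the cell viability measure.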

A short description of assay [6]: qHTS assay to identify small molecule agonists or antagonists of the thyroid stimulating hormone receptor (TSHR) signaling pathway - wild type cell line counter screen (AID 1259384; calls by dose curve). The gist of the method: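 Counter screen in untransfected Hek293: compounds (15-point titration, triplicate) plus phosphodiesterase inhibitor Ro20-1724 added after 18 h plating; 30 min RT. Intracellular cAMP via competitive d2/cryptate immunoassay, 1 h incubation.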

Assay [7] addresses Thyrotropin receptor (Homo sapiens) (UniProt P16473). Put plainly: qHTS assay to identify small molecule antagonists of the thyroid stimulating hormone receptor (TSHR) signaling pathway (AID 1259385; calls by dose curve; further: nearly all actives have a fitted effect of over 20% in size). In short, it runs like this: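 Antagonist mode: compound-treated TSHR-expressing HEK293 cells were stimulated with 1.5 ng/mL TSH (final) in presence of Ro20-1724 for 30 min at RT. HTRF cAMP detection after 1 h; each compound tested at 15 concentrations, triplicate.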

A short description of assay [8]: qHTS assay to identify small molecule agonists of the estrogen receptor alpha (ER-alpha) signaling pathway in the presence of an antagonist - cell viability counter screen (AID 1259386).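 Further: cells exposed to compounds for 22 h at 37 °C before the viability read; nearly all actives have a fitted effect of over 30% in size.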 Further: potency means the concentration at half of the fitted maximal effect. In short, it runs like this: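 Fluorescent CellTiter-Fluor viability signal from VM7Luc4E2 cells, with the reagent added during the final hour of a 22hr compound exposure at 37C in the presence of 10.0nM ICI-182,780.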

Assay [9] deals with Progesterone receptor (Homo sapiens) (UniProt P06401). Put plainly: qHTS assay to identify small molecule agonists of the progesterone receptor (PR) signaling pathway (AID 1346784; calls by dose curve; further: nearly all actives have a fitted effect of over 30% in size). The gist of the method: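 Agonist mode, quantitative HTS format in a HEK 293T line expressing a UAS-controlled beta-lactamase reporter; 16 hr compound exposure at 37C in 2% charcoal-stripped FBS, then LiveBLAzer B/G FRET fluorescence.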
Progesterone receptor (Homo sapiens), sequence (P06401 whole entry, looked up): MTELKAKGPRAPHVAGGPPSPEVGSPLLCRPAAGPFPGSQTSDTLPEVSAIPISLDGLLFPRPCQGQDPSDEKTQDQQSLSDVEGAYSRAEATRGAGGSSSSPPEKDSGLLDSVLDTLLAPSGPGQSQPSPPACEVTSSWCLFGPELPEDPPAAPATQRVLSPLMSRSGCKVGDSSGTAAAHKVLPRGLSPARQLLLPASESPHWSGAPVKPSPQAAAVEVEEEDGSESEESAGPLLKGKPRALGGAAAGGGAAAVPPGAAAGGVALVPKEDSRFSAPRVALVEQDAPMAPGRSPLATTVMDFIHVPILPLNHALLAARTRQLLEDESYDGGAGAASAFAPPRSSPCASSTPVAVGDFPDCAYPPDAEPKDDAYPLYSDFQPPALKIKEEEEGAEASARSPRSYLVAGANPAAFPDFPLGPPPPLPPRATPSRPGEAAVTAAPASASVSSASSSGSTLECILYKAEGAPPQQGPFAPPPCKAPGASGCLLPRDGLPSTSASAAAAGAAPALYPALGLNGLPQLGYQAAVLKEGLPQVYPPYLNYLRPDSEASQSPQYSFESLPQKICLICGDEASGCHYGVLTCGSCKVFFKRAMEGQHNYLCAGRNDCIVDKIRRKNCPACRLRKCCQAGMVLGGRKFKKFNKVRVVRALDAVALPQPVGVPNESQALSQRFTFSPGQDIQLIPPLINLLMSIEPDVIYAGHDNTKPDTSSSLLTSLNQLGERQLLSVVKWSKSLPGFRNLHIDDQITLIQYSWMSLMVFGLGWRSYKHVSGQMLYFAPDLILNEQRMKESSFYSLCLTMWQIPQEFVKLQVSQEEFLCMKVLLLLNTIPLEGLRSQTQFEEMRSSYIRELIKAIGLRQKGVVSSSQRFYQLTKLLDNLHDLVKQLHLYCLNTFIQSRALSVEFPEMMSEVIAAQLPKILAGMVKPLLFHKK

The target is the same in assay [10]. As to the kind of experiment: qHTS assay to identify small molecule antagonists of the progesterone receptor (PR) signaling pathway (AID 1346795; active means well fitted inhibition curve with a large enough effect in the signal ratio in the repeat runs, not every such curve was filed as active; the % refers to the signal ratio; further: potency means the concentration at half of the fitted maximal effect). The gist of the method:
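HEK293T PR-UAS-bla reporter cells in charcoal-stripped serum (2%) received compound after a 6 hr settling period, followed by R5020 agonist at 1 nM final; 16 hr incubation preceded the FRET substrate step and fluorescence measurement.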

Assay [11] in a line: qHTS assay to identify small molecule antagonists of the progesterone receptor (PR) signaling pathway - cell viability counter screen (AID 1346798). Further: series mostly up to about 92 µM; nearly all actives have a fitted effect of over 50% in size. In short, it runs like this:
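Same-well multiplex: after 16 hr at 37C with compound and R5020 stimulation, HEK293T cells carrying a UAS-bla reporter received LiveBLAzer substrate (2 hr RT), then CellTiter-Glo (30 min RT) for luminescent viability.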

The nature of assay [12]: qHTS assay to identify small molecule agonists of the progesterone receptor (PR) signaling pathway - cell viability counter screen (AID 1346799; calls by dose curve; further: nearly all actives have a fitted effect of over 45% in size). In short, it runs like this: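 Counter screen for cytotoxicity: compound-treated PR-UAS-bla HEK293T cells (16 hr, 37C, 5% CO2) were assayed with CellTiter-Glo, luminescence measured after 30 min at room temperature.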
Assay [13] can be described thus: qHTS assay to identify small molecule antagonists of the TGF-beta/Smad signaling pathway - cell viability counter screen (AID 1346824). Further: nearly all actives have a fitted effect of over 50% in size. In short, it runs like this: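 Cytotoxicity counter-screen run in the same wells as the beta-lactamase Smad reporter read: CellTiter-Glo luminescence after 30 min at room temperature. HEK 293T SBE-bla cells had 5 hr compound exposure at 37 C with TGF-beta1 (0.25 ng/mL stock).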

Assay [14] in a line: qHTS assay to identify small molecule agonists of the TGF-beta/Smad signaling pathway - cell viability counter screen (AID 1346829). Further: top concentration of the series differs between compounds; nearly all actives have a fitted effect of over 45% in size. In short, it runs like this:
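Same-well cytotoxicity: CellTiter-Glo added after the 2 hr room-temperature beta-lactamase substrate step, luminescence measured 30 min later; cells had 5 hr of compound at 37 C.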

Assay [15] can be described thus: qHTS assay to identify small molecule agonists of the TGF-beta/Smad signaling pathway (AID 1346859; active means well fitted activation curve with a large enough effect in the signal ratio in the repeat runs, not every such curve was filed as active; the % refers to the signal ratio; further: series mostly up to about 77 µM). In short, it runs like this:
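Smad-responsive beta-lactamase reporter cells (HEK 293T) received compounds from DMSO stocks after overnight attachment, were incubated 5 hr, then treated 2 hr with FRET substrate before dual-emission fluorescence measurement (405 nm excitation).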

Assay [16] can be described thus: Human pregnane X receptor (PXR) small molecule agonists, qHTS cell viability counter screen (AID 1346977). Further: nearly all actives have a fitted effect of over 50% in size. Further: potency means the concentration at half of the fitted maximal effect. The gist of the method:
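Measures live-cell protease fluorescence (CellTiter-Fluor) in PXR-Luc HepG2 cells treated 24hr with compounds at 37C. Cells had 5hr to attach before pin transfer of DMSO solutions.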

For assay [17], the target named is Androgen receptor (Homo sapiens) (UniProt P10275). Put plainly: qHTS assay to identify small molecule agonists of the androgen receptor (AR) signaling pathway in the presence of an antagonist (AID 1259381; calls by dose curve; further: nearly all actives have a fitted effect of over 15% in size). In short, it runs like this:
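Here, 15-concentration compound series were pin-transferred onto MDA-kb2 MMTV-luciferase cells already dosed with nilutamide (3.0uM final). After 16hr at 37C, ONE-Glo was added and luminescence read 30min later at room temperature.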

Assay [18] deals with Thyrotropin-releasing hormone receptor (Homo sapiens) (UniProt P34981). As to the kind of experiment: qHTS assay to identify small molecule antagonists of the thyrotropin-releasing hormone receptor (TRHR) signaling pathway (AID 1346877; active means well fitted inhibition curve with a large enough effect in the repeat runs, not every such curve was filed as active; further: series mostly up to about 51 µM). The gist of the method: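 In this cell-based calcium flux format, HEK293 cells expressing TRHR received test compound for 5 min before the agonist TRH (1 nM final). Dye loading lasted 2 h at 37 °C.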
Thyrotropin-releasing hormone receptor (Homo sapiens), sequence (P34981 whole entry, looked up): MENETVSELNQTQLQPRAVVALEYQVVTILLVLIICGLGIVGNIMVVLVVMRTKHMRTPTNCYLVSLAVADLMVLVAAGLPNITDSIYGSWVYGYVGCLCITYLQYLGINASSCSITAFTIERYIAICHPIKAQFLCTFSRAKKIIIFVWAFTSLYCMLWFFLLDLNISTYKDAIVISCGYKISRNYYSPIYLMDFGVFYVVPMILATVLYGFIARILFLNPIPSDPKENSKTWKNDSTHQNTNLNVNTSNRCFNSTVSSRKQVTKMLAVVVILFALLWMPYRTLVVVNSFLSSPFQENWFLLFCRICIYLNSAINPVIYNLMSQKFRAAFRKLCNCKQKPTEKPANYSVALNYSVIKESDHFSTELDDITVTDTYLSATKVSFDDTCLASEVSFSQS

Assay [19] has the same target. Put plainly: qHTS assay to identify small molecule agonists of the thyrotropin-releasing hormone receptor (TRHR) signaling pathway (AID 1346891; calls by dose curve; further: series mostly up to about 58 µM). The gist of the method:
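Agonist-mode calcium mobilisation screen: TRHR-transfected HEK293 cells cultured overnight (18 h), dye-loaded for 2 h at 37 °C, exposed to compounds, and monitored by fluorescence for 3 min.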

Assay [20] concerns the target Estrogen receptor (Homo sapiens) (UniProt P03372). As to the kind of experiment: qHTS assay to identify small molecule agonists of the estrogen receptor alpha (ER-alpha) signaling pathway in the presence of an antagonist (AID 1259383; calls by dose curve; further: top concentration of the series differs between compounds; nearly all actives have a fitted effect of over 15% in size). In short, it runs like this: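 In VM7Luc4E2 cells, 4,000 per well, compounds at 15 concentrations were co-incubated 22hr at 37C with 10.0nM final ICI-182,780. Luminescence from the stably transfected 4×ERE-luciferase reporter was recorded 30min after ONE-Glo addition.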

In PubChem BioAssay (Tox21) one finds Potency and outcome data, which are given here for 7 compounds.

SMILES strings stand for the structures. Where “and” joins values, the source holds several entries; their conditions need not be identical. Equal values may be shown once. Inconclusive results are not listed. Calls of active or inactive are those of the source. Unless noted, the call rests on the fitted dose curve; in most records, active means well fitted curve in the direction sought with a large enough effect in the repeat runs; inconclusive means weak or mixed curves; inactive means no such curve, though single readings can be large; an effect the other way counts as inactive or inconclusive.

Androgen receptor (Homo sapiens), sequence (P10275 whole entry, looked up): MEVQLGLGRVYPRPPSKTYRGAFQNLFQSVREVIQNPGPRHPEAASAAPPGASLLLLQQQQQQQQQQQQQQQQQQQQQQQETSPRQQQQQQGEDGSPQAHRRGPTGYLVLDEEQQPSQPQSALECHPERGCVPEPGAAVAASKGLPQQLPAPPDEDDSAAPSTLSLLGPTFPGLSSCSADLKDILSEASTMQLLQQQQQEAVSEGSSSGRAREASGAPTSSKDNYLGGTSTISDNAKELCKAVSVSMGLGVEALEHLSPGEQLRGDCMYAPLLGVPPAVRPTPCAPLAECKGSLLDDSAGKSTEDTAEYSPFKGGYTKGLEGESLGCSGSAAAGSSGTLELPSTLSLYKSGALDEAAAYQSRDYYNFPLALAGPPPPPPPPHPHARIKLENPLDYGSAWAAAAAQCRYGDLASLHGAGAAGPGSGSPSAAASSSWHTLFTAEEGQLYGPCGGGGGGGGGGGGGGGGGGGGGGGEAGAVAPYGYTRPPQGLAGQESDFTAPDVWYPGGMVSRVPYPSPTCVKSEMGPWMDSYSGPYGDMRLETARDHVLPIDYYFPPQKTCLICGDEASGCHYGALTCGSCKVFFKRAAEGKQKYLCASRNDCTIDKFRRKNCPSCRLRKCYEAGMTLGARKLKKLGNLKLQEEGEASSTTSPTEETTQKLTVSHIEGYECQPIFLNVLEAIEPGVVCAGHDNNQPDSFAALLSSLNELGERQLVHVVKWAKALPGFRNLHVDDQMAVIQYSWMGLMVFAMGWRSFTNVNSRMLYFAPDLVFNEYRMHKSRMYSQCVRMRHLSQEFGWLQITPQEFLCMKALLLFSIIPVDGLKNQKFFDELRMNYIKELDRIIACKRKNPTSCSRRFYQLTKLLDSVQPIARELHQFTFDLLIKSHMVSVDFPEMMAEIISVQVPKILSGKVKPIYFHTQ
Thyrotropin receptor (Homo sapiens), sequence (P16473 whole entry, looked up): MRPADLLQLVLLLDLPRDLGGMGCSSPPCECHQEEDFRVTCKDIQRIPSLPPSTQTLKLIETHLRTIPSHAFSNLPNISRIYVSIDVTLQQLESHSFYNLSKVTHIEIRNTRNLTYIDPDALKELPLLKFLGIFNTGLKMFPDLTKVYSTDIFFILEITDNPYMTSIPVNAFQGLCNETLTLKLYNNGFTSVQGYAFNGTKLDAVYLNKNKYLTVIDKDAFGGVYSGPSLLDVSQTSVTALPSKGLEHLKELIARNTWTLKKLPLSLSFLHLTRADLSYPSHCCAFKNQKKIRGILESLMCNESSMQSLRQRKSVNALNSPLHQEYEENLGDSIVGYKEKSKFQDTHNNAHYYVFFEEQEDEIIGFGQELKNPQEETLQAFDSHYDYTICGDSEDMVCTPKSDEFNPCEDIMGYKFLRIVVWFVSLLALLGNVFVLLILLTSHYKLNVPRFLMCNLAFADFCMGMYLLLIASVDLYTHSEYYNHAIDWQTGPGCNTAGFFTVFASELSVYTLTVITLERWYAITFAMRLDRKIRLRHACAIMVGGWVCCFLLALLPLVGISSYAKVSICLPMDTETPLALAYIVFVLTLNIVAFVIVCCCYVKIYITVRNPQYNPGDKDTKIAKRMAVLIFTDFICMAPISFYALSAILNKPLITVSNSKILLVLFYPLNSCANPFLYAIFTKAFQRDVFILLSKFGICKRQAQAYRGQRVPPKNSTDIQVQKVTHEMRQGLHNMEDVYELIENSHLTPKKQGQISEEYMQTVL
Estrogen receptor (Homo sapiens), sequence (P03372 whole entry, looked up): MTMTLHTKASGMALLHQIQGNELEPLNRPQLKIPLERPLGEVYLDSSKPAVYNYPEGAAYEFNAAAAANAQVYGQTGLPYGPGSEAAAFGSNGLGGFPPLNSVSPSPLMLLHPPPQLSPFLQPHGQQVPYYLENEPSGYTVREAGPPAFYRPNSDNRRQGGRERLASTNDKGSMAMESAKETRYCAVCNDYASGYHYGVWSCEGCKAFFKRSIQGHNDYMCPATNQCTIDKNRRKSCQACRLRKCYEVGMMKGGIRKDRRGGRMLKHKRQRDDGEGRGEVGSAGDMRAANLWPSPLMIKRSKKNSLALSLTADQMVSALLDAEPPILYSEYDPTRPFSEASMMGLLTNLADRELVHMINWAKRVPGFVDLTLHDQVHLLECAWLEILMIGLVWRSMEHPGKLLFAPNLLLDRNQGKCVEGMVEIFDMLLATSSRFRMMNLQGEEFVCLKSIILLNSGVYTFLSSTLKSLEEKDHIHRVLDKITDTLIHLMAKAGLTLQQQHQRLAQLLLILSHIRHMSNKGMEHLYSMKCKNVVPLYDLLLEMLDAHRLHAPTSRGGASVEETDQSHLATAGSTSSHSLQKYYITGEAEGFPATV

Consider `CN(C)CCOC(C)(c1ccccc1)c1ccccn1` (centres undefined), for which the Potency entry in assay [1], in assay [2], in assay [3], in assay [4], in assay [5] and in assay [6] was “inactive” in each case. Besides, the Potency entry in assay [7], in assay [8], in assay [9], in [10], in [11] and in assay [12] was “inactive” each time. For the same compound, the Potency entry in assay [13], in assay [14] and in [16] was “inactive” throughout. The call in assay [15] was inactive.
As to `CCCCOC(=O)c1ccc(O)cc1`, the Potency result in [1], in [3], in assay [4], in [17], in assay [5] and in assay [6] was “inactive” in each case. The Potency result in assay [7], in assay [8], in assay [9], in [11], in assay [12] and in assay [13] was “inactive” each time. For the same compound, the Potency result in [14], in assay [18], in assay [19] and in assay [16] was “inactive” throughout. Moreover, the Potency in assay [2] is 19.3 µM (active); in assay [10], 27.6 µM (active) and 27.3 µM (active) and 26.6 µM (active). Further, in assay [15], the call was inactive.
Consider `NC(=O)c1cccnc1`, for which the Potency result in assay [1], in [2], in assay [3], in [4], in assay [5] and in assay [20] was “inactive” in each case. In addition, the Potency entry in assay [6], in [7], in [8], in [9], in assay [10] and in [11] was “inactive” throughout. The Potency result in [12], in assay [13], in assay [14] and in assay [16] was “inactive” throughout. In addition, the compound was classed as inactive in assay [15].
`NS(=O)(=O)c1cc2c(cc1Cl)NCNS2(=O)=O`: the Potency entry in [1], in assay [2], in assay [3], in assay [4], in assay [5] and in assay [20] was “inactive” in each case. Besides, the Potency result in assay [6], in assay [7], in [8], in assay [9], in assay [10] and in assay [11] was “inactive” throughout. The Potency entry in [12], in assay [13], in assay [14], in [18], in assay [19] and in assay [16] was “inactive” each time. For the same compound, the call in assay [15] was inactive.
For `CCN(CC)C(=O)c1cccc(C)c1`, the Potency entry in assay [1], in assay [2], in assay [3], in assay [4], in [5] and in assay [20] was “inactive” throughout. Besides, the Potency result in [6], in assay [7], in assay [8], in assay [9], in [10] and in assay [11] was “inactive” each time. The Potency result in assay [12], in assay [14] and in assay [16] was “inactive” throughout. Besides, the call in assay [15] was inactive.
On to `O=S1(=O)OC(c2ccc(O)cc2)(c2ccc(O)cc2)c2ccccc21`, for which the Potency result in [1], in [2], in [4], in assay [5], in assay [20] and in assay [9] was “inactive” in each case. In addition, the Potency result in [10], in [11], in assay [12], in [14], in assay [18] and in assay [19] was “inactive” throughout. For the same compound, the Potency in [3] is 30.6 µM (active) and 19.3 µM (active) and 10.6 µM (active); in [8], 19.3 µM (active) and 17.2 µM (active) and 13.3 µM (active); in assay [16], 24.3 µM (active) and 30.6 µM (active) and 9.44 µM (active). The compound was classed as inactive in assay [15].
`Cc1c(C(=O)O)c(O)cc2c1C(=O)c1c(O)c([C@@H]3O[C@H](CO)[C@@H](O)[C@H](O)[C@H]3O)c(O)c(O)c1C2=O`: the Potency result in assay [1], in assay [2], in assay [4], in [5], in [20] and in [9] was “inactive” throughout. Also, the Potency entry in assay [10], in assay [11], in assay [12], in [14], in assay [18] and in assay [19] was “inactive” each time. In addition, the Potency is 18.9 µM (active) and 15.4 µM (active) in assay [3]; 26.6 µM (active) and 15.4 µM (active) and 13.3 µM (active) in assay [8]; 11.2 µM (active) and 13.7 µM (active) and 23.7 µM (active) in assay [16]. Also, the result in assay [15] was inactive.
